Data reported in paper PMC7862700, “An all-to-all approach to the identification of sequence-specific readers for epigenetic DNA modifications on cytosine”.

What was measured:
Experiment in all cases: DAPPL (digital affinity profiling via proximity ligation, sequencing); 10 mM Tris-HCl pH 7.5, 50 mM NaCl, 1 mM DTT, 4% glycerol, room temperature, 30 min; GST-TFs on glutathione beads, 16-mer random dsDNA library, 0.1% formaldehyde crosslink after washing; high values mean tight binding
FEV = biological target: T1, FEV (Homo sapiens, UniProt Q99581 1-238); conditions: protein: recombinant; tags: N-terminal GST; dsDNA, one strand shown
T1 sequence: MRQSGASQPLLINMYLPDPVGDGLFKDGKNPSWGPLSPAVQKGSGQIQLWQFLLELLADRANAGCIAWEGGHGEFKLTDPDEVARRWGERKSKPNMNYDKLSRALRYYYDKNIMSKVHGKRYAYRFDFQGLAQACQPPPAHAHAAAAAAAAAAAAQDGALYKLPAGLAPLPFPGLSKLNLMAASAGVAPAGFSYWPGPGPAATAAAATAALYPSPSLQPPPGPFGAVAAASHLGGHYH
How it was run: (§1)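 Binding signal is each hexamer's read frequency for a factor divided by its frequency in the tag-only sample. The factors were GST-fused human transcription factors from yeast, captured on glutathione beads, DNA-barcoded and pooled with that sample. Pools were incubated with 200 nmole of a random double-stranded 16-mer DNA library in Tris/NaCl/DTT/glycerol buffer at room temperature for 30 min, then washed, crosslinked with 0.1% formaldehyde, proximity-ligated with BsaI/T4 ligase (1 h, 37 °C), PCR-amplified and sequenced on an Illumina NextSeq500.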

ETV5 = ETV5 (Homo sapiens, UniProt P41161 1-510); conditions: protein: recombinant; tags: N-terminal GST; dsDNA, one strand shown
ETV5, sequence (P41161 whole entry): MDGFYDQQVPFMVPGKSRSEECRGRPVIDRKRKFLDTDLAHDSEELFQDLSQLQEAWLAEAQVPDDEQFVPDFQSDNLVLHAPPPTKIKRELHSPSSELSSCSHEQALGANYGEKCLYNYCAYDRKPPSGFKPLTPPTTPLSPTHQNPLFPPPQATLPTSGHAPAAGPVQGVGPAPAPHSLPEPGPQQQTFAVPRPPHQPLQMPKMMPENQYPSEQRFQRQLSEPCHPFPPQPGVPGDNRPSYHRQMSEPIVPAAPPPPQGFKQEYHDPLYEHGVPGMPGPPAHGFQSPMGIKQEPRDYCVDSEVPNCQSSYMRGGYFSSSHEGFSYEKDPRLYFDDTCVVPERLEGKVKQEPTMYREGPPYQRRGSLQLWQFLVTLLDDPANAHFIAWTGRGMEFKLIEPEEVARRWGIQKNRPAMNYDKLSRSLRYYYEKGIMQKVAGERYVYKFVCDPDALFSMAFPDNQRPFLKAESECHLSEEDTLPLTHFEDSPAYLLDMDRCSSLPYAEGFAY
How it was run: as §1

HSF1 = HSF1 (Homo sapiens, UniProt Q00613 1-529); conditions: protein: recombinant; tags: N-terminal GST; chain copies: 3; dsDNA, one strand shown
HSF1, sequence (Q00613 whole entry): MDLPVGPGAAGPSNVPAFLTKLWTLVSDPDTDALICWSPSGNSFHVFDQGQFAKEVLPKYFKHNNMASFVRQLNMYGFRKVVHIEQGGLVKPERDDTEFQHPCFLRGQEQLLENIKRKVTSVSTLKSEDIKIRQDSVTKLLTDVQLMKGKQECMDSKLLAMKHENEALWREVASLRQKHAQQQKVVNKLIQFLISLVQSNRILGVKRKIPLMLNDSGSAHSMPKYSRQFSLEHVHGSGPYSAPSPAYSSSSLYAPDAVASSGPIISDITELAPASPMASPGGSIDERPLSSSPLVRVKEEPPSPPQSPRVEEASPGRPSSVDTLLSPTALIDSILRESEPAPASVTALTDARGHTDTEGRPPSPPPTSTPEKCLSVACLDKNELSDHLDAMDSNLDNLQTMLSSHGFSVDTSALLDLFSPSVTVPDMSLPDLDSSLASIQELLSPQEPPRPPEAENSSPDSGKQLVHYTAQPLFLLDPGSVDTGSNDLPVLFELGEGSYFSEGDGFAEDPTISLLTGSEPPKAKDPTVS
How it was run: as §1

SPIC = biological target: T2, SPIC (Homo sapiens, UniProt Q8N5J4 1-248); conditions: protein: recombinant; tags: N-terminal GST; dsDNA, one strand shown
T2 sequence: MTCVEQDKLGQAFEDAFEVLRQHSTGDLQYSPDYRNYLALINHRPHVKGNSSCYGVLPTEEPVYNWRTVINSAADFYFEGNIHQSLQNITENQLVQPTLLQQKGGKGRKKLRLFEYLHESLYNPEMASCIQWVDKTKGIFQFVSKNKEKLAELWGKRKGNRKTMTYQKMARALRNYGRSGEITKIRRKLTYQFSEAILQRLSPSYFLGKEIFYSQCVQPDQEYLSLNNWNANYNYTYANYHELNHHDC
How it was run: as §1

ELF4 = ELF4 (Homo sapiens, UniProt Q99607 1-663); conditions: protein: recombinant; tags: N-terminal GST; dsDNA, one strand shown
ELF4, sequence (Q99607 whole entry): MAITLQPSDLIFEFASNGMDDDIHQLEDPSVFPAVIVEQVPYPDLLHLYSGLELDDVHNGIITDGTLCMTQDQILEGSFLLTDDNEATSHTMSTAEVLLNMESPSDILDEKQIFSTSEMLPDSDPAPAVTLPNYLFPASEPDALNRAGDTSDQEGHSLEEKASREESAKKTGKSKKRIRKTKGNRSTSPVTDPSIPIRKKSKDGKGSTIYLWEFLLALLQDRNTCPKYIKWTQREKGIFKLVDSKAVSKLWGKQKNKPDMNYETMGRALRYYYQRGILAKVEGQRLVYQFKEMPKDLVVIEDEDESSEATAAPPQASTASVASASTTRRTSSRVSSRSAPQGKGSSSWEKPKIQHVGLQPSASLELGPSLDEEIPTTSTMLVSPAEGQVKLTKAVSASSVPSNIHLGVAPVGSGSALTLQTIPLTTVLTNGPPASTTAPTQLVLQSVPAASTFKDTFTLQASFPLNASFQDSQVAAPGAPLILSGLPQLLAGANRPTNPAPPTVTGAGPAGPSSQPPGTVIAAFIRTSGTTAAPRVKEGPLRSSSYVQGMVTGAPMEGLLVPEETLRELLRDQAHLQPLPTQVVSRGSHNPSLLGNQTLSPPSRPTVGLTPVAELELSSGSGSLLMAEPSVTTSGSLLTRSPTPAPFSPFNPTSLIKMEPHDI
How it was run: as §1

ELK4 = biological target: T3, ELK4 (Homo sapiens, UniProt P28324-2 1-405); conditions: protein: recombinant; tags: N-terminal GST; dsDNA, one strand shown
T3 sequence: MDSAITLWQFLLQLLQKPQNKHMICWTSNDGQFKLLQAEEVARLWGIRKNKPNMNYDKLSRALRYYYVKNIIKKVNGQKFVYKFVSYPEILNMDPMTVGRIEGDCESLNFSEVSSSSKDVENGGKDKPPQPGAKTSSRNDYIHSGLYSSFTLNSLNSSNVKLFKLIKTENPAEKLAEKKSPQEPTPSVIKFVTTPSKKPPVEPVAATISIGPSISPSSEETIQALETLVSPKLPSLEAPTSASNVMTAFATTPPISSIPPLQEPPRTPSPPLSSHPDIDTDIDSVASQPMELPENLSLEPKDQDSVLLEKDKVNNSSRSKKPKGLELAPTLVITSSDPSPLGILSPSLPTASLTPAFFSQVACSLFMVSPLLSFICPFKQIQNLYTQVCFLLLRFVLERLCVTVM
How it was run: as §1

ETV2 = biological target: T4, ETV2 (Homo sapiens, UniProt O00321 1-342); conditions: protein: recombinant; tags: N-terminal GST; dsDNA, one strand shown
T4 sequence: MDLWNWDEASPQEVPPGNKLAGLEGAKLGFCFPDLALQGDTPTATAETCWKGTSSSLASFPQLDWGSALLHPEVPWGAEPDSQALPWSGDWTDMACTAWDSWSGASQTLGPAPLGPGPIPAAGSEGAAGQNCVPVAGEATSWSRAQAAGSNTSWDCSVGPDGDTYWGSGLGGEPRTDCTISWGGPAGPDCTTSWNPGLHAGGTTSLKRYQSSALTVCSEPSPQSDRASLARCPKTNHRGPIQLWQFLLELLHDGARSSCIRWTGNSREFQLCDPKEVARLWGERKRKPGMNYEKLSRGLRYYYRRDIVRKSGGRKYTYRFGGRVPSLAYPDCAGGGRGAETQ
How it was run: as §1

ELF3 = biological target: T5, ELF3 (Homo sapiens, UniProt P78545 1-371); conditions: protein: recombinant; tags: N-terminal GST; dsDNA, one strand shown
T5 sequence: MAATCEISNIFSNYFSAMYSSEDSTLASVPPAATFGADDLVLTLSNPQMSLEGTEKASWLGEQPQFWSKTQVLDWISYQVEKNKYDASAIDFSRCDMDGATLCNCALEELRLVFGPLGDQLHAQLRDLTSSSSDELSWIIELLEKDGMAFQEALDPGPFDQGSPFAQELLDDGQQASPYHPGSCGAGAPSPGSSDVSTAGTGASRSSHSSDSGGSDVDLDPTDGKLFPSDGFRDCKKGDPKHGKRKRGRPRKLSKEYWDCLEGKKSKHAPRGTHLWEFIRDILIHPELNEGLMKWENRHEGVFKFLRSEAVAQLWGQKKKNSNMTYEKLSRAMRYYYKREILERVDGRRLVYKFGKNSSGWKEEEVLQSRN
How it was run: as §1

CRX = CRX (Homo sapiens, UniProt O43186 1-299); conditions: protein: recombinant; tags: N-terminal GST; dsDNA, one strand shown
CRX, sequence (O43186 whole entry): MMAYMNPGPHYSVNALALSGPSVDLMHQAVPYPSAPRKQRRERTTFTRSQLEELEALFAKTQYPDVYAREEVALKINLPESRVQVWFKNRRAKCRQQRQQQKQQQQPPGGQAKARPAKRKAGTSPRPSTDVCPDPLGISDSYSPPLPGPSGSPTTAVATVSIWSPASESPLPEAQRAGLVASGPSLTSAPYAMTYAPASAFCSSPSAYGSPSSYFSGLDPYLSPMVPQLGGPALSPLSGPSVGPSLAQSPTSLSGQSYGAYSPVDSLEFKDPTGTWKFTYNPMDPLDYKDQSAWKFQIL
How it was run: as §1

ETV1 = ETV1 (Homo sapiens, UniProt P50549 1-477); conditions: protein: recombinant; tags: N-terminal GST; dsDNA, one strand shown
ETV1, sequence (P50549 whole entry): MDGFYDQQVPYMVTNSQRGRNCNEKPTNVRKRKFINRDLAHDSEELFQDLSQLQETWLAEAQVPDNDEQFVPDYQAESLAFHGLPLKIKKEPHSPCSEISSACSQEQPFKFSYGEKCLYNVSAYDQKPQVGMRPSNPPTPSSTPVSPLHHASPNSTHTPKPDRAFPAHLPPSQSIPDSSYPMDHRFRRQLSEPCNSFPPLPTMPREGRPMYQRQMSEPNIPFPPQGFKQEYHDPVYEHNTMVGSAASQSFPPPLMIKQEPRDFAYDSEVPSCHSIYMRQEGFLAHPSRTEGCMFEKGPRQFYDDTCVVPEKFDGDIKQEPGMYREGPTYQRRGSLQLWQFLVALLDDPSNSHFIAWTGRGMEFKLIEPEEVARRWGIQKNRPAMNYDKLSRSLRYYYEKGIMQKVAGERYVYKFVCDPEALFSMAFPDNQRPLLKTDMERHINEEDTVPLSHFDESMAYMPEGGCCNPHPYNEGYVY
How it was run: as §1

ERF = biological target: T6, ERF (Homo sapiens, UniProt P50548 1-548); conditions: protein: recombinant; tags: N-terminal GST; dsDNA, one strand shown
T6 sequence: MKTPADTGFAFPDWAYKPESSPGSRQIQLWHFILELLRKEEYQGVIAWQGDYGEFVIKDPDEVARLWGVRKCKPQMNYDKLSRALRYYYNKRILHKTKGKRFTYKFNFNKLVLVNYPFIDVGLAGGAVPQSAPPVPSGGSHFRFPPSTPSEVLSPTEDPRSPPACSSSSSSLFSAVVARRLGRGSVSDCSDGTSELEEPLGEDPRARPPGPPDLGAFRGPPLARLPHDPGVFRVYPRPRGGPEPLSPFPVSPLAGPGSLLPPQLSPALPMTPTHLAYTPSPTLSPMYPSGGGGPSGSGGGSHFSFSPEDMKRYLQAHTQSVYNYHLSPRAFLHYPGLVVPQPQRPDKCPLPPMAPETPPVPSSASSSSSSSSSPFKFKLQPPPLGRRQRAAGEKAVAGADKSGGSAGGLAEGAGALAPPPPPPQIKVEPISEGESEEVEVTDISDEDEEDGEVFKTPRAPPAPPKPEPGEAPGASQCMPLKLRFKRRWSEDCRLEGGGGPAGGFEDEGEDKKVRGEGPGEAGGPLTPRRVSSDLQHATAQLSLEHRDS
How it was run: as §1

ETV3L = biological target: T7, ETV3L (Homo sapiens, UniProt Q6ZN32 1-361); conditions: protein: recombinant; tags: N-terminal GST; dsDNA, one strand shown
T7 sequence: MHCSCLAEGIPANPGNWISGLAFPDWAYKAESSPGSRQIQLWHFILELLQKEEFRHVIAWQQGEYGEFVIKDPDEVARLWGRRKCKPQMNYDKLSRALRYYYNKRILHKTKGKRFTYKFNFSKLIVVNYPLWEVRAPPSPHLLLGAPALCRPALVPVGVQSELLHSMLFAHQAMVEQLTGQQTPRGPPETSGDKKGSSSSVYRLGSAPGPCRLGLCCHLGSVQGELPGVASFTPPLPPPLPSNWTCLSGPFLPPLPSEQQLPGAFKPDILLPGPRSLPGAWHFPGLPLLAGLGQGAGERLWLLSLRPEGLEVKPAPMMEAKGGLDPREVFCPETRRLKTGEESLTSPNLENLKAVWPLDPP
How it was run: as §1

ETS2 = biological target: T8, ETS2 (Homo sapiens, UniProt P15036 1-469); conditions: protein: recombinant; tags: N-terminal GST; dsDNA, one strand shown
T8 sequence: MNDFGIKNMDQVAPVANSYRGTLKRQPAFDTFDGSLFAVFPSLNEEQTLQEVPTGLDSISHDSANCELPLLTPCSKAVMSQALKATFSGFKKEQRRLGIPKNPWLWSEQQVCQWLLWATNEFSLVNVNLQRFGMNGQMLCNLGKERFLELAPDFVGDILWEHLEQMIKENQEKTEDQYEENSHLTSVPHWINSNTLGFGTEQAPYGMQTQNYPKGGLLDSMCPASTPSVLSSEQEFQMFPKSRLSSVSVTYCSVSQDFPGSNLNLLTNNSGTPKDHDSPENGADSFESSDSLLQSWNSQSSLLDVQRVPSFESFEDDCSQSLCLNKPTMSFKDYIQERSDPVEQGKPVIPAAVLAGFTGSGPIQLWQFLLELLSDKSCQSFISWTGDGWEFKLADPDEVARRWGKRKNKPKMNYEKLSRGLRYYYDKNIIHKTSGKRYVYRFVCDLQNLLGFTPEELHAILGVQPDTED
How it was run: as §1

SPDEF = biological target: T9, SPDEF (Homo sapiens, UniProt O95238 1-335); conditions: protein: recombinant; tags: N-terminal GST; dsDNA, one strand shown
T9 sequence: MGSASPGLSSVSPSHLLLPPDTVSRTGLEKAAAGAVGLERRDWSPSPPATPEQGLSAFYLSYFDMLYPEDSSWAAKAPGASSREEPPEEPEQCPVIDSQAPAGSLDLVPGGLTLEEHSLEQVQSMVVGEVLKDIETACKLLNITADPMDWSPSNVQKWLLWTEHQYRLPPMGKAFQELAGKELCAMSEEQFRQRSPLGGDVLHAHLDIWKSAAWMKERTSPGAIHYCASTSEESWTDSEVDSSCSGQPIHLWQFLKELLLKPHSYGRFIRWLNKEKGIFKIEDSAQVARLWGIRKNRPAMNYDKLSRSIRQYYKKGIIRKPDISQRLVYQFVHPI
How it was run: as §1

ETV7 = biological target: T10, ETV7 (Homo sapiens, UniProt Q9Y603 1-341); conditions: protein: recombinant; tags: N-terminal GST; dsDNA, one strand shown
T10 sequence: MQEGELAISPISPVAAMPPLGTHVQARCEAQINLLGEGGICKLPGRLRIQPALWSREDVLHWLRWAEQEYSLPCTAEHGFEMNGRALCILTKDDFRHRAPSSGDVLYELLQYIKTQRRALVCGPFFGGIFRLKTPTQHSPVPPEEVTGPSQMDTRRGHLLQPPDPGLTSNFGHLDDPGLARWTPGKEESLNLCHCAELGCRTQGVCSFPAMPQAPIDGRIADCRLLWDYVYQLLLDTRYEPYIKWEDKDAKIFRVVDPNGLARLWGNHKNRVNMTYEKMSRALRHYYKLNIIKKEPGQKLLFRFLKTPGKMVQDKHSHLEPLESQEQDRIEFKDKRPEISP
How it was run: as §1

ELF5 = biological target: T11, ELF5 (Homo sapiens, UniProt Q9UKW6-2 1-255); conditions: protein: recombinant; tags: N-terminal GST; dsDNA, one strand shown
T11 sequence: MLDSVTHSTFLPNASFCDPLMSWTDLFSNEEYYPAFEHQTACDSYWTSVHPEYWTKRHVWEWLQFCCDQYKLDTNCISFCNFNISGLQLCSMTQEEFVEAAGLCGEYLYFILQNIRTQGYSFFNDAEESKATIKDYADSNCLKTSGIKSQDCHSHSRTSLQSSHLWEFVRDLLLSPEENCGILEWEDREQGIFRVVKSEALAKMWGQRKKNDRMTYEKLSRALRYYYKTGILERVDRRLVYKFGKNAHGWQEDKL
How it was run: as §1

ETV3 = biological target: T12, ETV3 (Homo sapiens, UniProt P41162-2 1-143); conditions: protein: recombinant; tags: N-terminal GST; dsDNA, one strand shown
T12 sequence: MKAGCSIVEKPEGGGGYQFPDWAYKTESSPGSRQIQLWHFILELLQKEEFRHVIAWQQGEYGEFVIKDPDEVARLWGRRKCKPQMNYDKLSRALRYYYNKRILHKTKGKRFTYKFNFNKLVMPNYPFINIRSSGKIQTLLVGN
How it was run: as §1

ETV6 = ETV6 (Homo sapiens, UniProt P41212 1-452); conditions: protein: recombinant; tags: N-terminal GST; dsDNA, one strand shown
ETV6, sequence (P41212 whole entry): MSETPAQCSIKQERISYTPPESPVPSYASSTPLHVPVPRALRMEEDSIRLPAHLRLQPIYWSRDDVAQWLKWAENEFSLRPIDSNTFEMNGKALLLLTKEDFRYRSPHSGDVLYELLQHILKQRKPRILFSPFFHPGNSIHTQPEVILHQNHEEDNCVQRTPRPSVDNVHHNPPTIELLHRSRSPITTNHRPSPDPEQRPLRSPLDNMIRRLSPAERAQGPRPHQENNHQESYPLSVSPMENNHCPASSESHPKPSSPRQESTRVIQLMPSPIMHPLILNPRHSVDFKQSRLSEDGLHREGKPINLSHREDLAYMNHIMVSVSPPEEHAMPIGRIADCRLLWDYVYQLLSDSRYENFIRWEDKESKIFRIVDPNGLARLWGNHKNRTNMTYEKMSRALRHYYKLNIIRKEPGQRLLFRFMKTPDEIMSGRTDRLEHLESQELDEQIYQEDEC
How it was run: as §1

TATCGC was tested, and the binding signal (FEV) was 1.17 fold enrichment (6-mer frequency, TF over GST control), the binding signal (ETV5) was 1.13 fold enrichment (6-mer frequency, TF over GST control) and the binding signal (HSF1) was 1.22 fold enrichment (6-mer frequency, TF over GST control). For the same sequence, the binding signal (SPIC) was 1.21 fold enrichment (6-mer frequency, TF over GST control), the binding signal (ELF4) was 1.23 fold enrichment (6-mer frequency, TF over GST control) and the binding signal (ELK4) was 1.3 fold enrichment (6-mer frequency, TF over GST control). The binding signal (ETV2) was 1.07 fold enrichment (6-mer frequency, TF over GST control), the binding signal (ELF3) was 1.1 fold enrichment (6-mer frequency, TF over GST control) and the binding signal (CRX) was 1.41 fold enrichment (6-mer frequency, TF over GST control). For the same sequence, the binding signal (ETV1) was 1.22 fold enrichment (6-mer frequency, TF over GST control), the binding signal (ERF) was 1.18 fold enrichment (6-mer frequency, TF over GST control) and the binding signal (ETV3L) was 1.15 fold enrichment (6-mer frequency, TF over GST control). For the same sequence, the binding signal (ETS2) was 1.1 fold enrichment (6-mer frequency, TF over GST control), the binding signal (SPDEF) was 1.17 fold enrichment (6-mer frequency, TF over GST control) and the binding signal (ETV7) was 1 fold enrichment (6-mer frequency, TF over GST control). For the same sequence, the binding signal (ELF5) was 1.19 fold enrichment (6-mer frequency, TF over GST control), the binding signal (ETV3) was 1.13 fold enrichment (6-mer frequency, TF over GST control) and the binding signal (ETV6) was 1.08 fold enrichment (6-mer frequency, TF over GST control).
